Our source for the growth inhibition, inhibition and outcome values is PubChem BioAssay.

SMILES strings stand for the structures. Unmarked numbers belong to inactive results. For part of these data: Measured potencies and affinities stand elsewhere. The source made the active and inactive calls. Unless noted, how the calls were made is not given here.

Experiment [1] can be described thus: antimalarial activity against Dd2 strain (AID 2302;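 active means growth inhibition above 50% at the single 2 µM test dose, taken to imply half-maximal potency below 2 µM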;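 further: 0% = DMSO untreated growth and 100% = chloroquine plus artemisinin killed control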). The settings on record: P. falciparum Dd2 in RBCs, LDH growth readout, 72 h; at 2 µM; stronger effect = higher value.
Experiment [2] can be described thus: HepG2 cytotoxicity, primary screen, cytotoxicity control for P. falciparum antimalarial project, cell-based, ATP luminescence (AID 2303;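 active means inhibition above 50%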;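 further: 0% = DMSO wells and 100% = digitonin-killed cells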). The settings on record: HepG2 viability, 24-48 h, at 10 µM, stronger effect = higher value.
Experiment [3] deals with L-lactate dehydrogenase (Plasmodium falciparum (isolate CDC / Honduras)) (UniProt Q27743). Description: PfLDH activity inhibition – cell lysate, 3D7 strain, counter-screen for P. falciparum growth inhibition project (AID 2304).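 Further: 0% = vehicle and 100% = reference inhibitor.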 To be noted: P. falciparum 3D7 crude extract, LDH APAD/NBT absorbance; at 2 µM; stronger effect = higher value. In general terms: A counterscreen serves to expose hits that act by an unwanted route or on another target.
Chain of L-lactate dehydrogenase (Plasmodium falciparum (isolate CDC / Honduras)) (Q27743 whole entry, looked up): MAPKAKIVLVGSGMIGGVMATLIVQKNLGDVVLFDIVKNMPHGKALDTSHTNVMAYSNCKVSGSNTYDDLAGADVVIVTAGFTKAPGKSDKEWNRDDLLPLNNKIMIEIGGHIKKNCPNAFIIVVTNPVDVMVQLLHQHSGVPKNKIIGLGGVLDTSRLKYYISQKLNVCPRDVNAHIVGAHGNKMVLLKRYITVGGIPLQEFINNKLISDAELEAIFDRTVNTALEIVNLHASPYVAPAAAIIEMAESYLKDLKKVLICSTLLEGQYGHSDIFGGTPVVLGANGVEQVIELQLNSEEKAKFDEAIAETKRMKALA

A short description of experiment [4]: inhibition of 3D7 malaria parasite growth – strain 3D7 (AID 2306).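 Further: 0% = DMSO wells and 100% = chloroquine plus artemisinin control wells.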 To be noted: P. falciparum 3D7 erythrocytic growth, LDH absorbance, 72 h; at 2 µM; stronger effect = higher value.
The target of experiment [5] is Calcium-dependent protein kinase 1 (Plasmodium falciparum (isolate 3D7)) (UniProt P62344). Description: PfCDPK1 kinase inhibitors, biochemical, TCAMS library (AID 1159585; cut-off not given, nearly all actives have IC50 up to about 0.98 µM;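 further: inhibitors leave more ATP so luminescence rises with inhibition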). To be noted: recombinant PfCDPK1, Kinase-Glo ATP depletion luminescence. Background: Kinase-Glo reads ATP consumption through a luciferase reaction.
Chain of Calcium-dependent protein kinase 1 (Plasmodium falciparum (isolate 3D7)) (P62344 whole entry, looked up): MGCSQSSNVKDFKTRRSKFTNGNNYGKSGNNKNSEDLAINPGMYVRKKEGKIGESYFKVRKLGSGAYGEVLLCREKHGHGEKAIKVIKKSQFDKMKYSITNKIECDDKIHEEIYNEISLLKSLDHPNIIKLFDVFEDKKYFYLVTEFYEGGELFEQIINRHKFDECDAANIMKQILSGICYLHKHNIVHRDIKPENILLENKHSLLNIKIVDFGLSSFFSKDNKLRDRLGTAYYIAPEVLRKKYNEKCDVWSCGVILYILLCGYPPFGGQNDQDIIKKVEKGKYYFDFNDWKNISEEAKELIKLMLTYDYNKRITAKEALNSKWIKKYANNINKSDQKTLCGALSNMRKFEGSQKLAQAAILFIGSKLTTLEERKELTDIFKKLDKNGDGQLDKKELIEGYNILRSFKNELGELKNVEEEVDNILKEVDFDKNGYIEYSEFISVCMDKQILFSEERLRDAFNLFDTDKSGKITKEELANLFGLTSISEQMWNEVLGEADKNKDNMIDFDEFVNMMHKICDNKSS
Experiment [6] concerns the target Plasmodium falciparum protein kinase 6 (PK6, PF3D7_1337100) (UniProt Q8IDW1). Description: PfPK6 kinase inhibitors, biochemical, TCAMS library (AID 1159586). To be noted: recombinant PfPK6, Kinase-Glo ATP depletion luminescence.
For experiment [7], the target named is Protein kinase 7 (PK7), Plasmodium falciparum 3D7 (PF3D7_0213400) (UniProt Q7YTF7). Description: inhibition of Plasmodium PK7 catalytic activity – biochemical, TCAMS antimalarial set, Kinase-Glo luminescence (AID 1159587). The settings on record: recombinant PfPK7, Kinase-Glo ATP depletion luminescence.
Chain of Protein kinase 7 (PK7), Plasmodium falciparum 3D7 (PF3D7_0213400) (Q7YTF7 1-343): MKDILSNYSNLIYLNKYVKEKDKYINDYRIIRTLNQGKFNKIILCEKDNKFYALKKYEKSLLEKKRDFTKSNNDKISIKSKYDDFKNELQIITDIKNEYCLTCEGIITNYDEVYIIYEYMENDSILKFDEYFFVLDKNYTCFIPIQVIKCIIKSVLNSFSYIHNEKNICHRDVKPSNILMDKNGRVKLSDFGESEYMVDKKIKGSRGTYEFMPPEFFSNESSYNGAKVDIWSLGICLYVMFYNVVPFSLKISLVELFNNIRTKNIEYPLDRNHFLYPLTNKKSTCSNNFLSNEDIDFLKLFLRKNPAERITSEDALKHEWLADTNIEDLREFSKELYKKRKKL
Experiment [8] deals with Calcium-dependent protein kinase 4 (Plasmodium falciparum (isolate 3D7)) (UniProt Q8IBS5). Description: PfCDPK4 kinase inhibitors, biochemical, TCAMS library (AID 1159588; cut-off not given, nearly all actives have IC50 up to about 0.91 µM). The settings on record: recombinant PfCDPK4, Kinase-Glo ATP depletion luminescence.
Chain of Calcium-dependent protein kinase 4 (Plasmodium falciparum (isolate 3D7)) (Q8IBS5 whole entry, looked up): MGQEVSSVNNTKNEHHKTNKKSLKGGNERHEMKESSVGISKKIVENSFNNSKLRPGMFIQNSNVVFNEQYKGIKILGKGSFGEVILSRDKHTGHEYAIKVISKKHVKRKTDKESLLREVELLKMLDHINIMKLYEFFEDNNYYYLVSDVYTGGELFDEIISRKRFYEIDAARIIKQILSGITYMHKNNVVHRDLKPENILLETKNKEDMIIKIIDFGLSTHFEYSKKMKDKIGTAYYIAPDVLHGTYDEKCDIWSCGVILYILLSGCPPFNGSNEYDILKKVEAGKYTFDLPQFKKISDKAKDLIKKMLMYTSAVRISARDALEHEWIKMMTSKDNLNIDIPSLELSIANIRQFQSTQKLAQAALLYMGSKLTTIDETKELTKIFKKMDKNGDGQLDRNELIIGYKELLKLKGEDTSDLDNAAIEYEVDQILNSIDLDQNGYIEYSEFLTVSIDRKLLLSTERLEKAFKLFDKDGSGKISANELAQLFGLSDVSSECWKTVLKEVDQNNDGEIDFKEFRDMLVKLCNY

Chain of Plasmodium falciparum protein kinase 6 (PK6, PF3D7_1337100) (Q8IDW1 1-305): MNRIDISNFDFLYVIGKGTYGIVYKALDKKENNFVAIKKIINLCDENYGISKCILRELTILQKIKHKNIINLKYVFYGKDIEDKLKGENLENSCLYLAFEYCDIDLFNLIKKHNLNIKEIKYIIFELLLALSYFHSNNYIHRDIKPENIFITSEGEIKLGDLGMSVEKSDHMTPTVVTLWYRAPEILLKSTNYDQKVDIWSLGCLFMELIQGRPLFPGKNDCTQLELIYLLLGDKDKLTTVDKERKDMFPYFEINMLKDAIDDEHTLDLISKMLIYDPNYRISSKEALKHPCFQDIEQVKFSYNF

The inhibition is the change of the read-out against control, counted positive when it falls. `CC1CCN(C(=O)[C@H](Cc2c[nH]c3ccccc23)NS(=O)(=O)c2ccc(Cl)cc2)CC1`: the growth inhibition in experiment [1] was 99% (active); in experiment [4], 100% (active). Further, the figures for the inhibition in experiment [2] and in experiment [3] were -6% and 0%, respectively. Besides, the result in experiment [5], in experiment [6], in experiment [7] and in experiment [8] was inactive.

With `O=C(Nc1ccc(C(=O)OCC2CCCCC2)cc1)N[C@@H](Cc1ccc(O)cc1)C(=O)NC1CCN(Cc2ccc(O)cc2)C1` (some centres undefined), the growth inhibition in experiment [1] is -4%; in experiment [4], 91% (active). Besides, the inhibition in experiment [2] is 6%; in experiment [3], -1%. For the same compound, the result in experiment [5], in experiment [6], in experiment [7] and in experiment [8] was inactive.

As for `Cc1ccc(NC(=O)NC2CCN(CCCCCNC(=O)/C=C/c3ccc(Cl)c(Cl)c3)CC2)cc1C`, the growth inhibition is 25% in experiment [1] and 101% (active) in experiment [4]. For the same compound, the figures for the inhibition in experiment [2] and in experiment [3] were 36% and -3%, respectively. Also, the outcome in experiment [5], in experiment [6], in experiment [7] and in experiment [8] was inactive.

As for `COc1ccc(S(=O)(=O)N(CC(=O)NN=C(C)c2cccs2)c2cc(C)cc(C)c2)cc1OC`, the growth inhibition is 43% in experiment [1] and 97% (active) in experiment [4]. The results for the inhibition in experiment [2] and in experiment [3] were 12% and -1%, respectively. Also, the outcome in experiment [5], in experiment [6], in experiment [7] and in experiment [8] was inactive.

Consider `CC[C@@H]([C@@H](Cc1cc2ccccc2s1)C(=O)N[C@@H](CCCCNC(=O)OCc1ccccc1)C(=O)Nc1ccccn1)N(O)C=O`, for which the growth inhibition was 70% (active) in experiment [1] and 96% (active) in experiment [4]. Besides, the inhibition was 36% in experiment [2] and 6% in experiment [3]. In addition, the result in experiment [5], in experiment [6], in experiment [7] and in experiment [8] was inactive.

With `C=CCn1c(C)cc(C(=O)COc2ccc(S(=O)(=O)N3CCOCC3)cc2[N+](=O)[O-])c1C`, the growth inhibition in experiment [1] is 5%; in experiment [4], 94% (active). Moreover, the inhibition is 0% in experiment [2] and 3% in experiment [3]. Besides, the outcome in experiment [5], in experiment [6], in experiment [7] and in experiment [8] was inactive.

Turning to `Cc1cc(=O)c(-c2ccc(Oc3ccc(Cl)cc3Cl)cc2)c(C)[nH]1`, the results for the growth inhibition in experiment [1] and in experiment [4] were 73% (active) and 93% (active), respectively. The figures for the inhibition in experiment [2] and in experiment [3] were -1% and -2%, respectively. The outcome in experiment [5], in experiment [6], in experiment [7] and in experiment [8] was inactive.

Turning to `COc1ccc(O)c(C(=O)NCCc2ccc(OC)c(-c3ccc(C(C)(C)C)cc3)c2)c1`, the growth inhibition was 91% (active) in experiment [1] and 88% (active) in experiment [4]. In addition, the inhibition in experiment [2] was 11%; in experiment [3], 5%. Further, the result in experiment [5], in experiment [6], in experiment [7] and in experiment [8] was inactive.

As to `c1ccc2c(CNCCCCCCNCc3c(OCC4CC4)ccc4ccccc34)c(OCC3CC3)ccc2c1`, the figures for the growth inhibition in experiment [1] and in experiment [4] were 97% (active) and 93% (active), respectively. Further, the inhibition is 100% (active) in experiment [2] and -8% in experiment [3]. In addition, the result in experiment [5], in experiment [6], in experiment [7] and in experiment [8] was inactive.

Consider `O=S(=O)(Nc1ccc(CCN2CCC(N3CCCCC3)CC2)cc1)c1cccc(C(F)(F)F)c1`, for which the growth inhibition in experiment [1] was 15%; in experiment [4], 101% (active). Also, the values for the inhibition in experiment [2] and in experiment [3] were 20% and -3%, respectively. For the same compound, the result in experiment [5], in experiment [6], in experiment [7] and in experiment [8] was inactive.

Regarding `CS(=O)(=O)c1ccc(CCNCc2ccc(-c3ccc(CN(C(=O)C4CC(=O)c5ccccc54)C4Cc5ccccc5C4)cc3)nc2)cc1` (centres undefined), the values for the growth inhibition in experiment [1] and in experiment [4] were 21% and 90% (active), respectively. Also, the results for the inhibition in experiment [2] and in experiment [3] were 5% and -7%, respectively. Besides, the outcome in experiment [5], in experiment [6], in experiment [7] and in experiment [8] was inactive.

As to `O=S(=O)(Nc1cccc(F)c1CNCc1ccccn1)c1ccc(Cl)c(Cl)c1`, the growth inhibition in experiment [1] is 34%; in experiment [4], 92% (active). For the same compound, the values for the inhibition in experiment [2] and in experiment [3] were 45% and -5%, respectively. The outcome in experiment [5], in experiment [6], in experiment [7] and in experiment [8] was inactive.

With `COc1ccc(Cn2ccc3c4c(N)nc(N)nc4ccc32)cc1`, the growth inhibition was 93% (active) in experiment [1] and 101% (active) in experiment [4]. Moreover, the inhibition in experiment [2] is 90% (active); in experiment [3], 7%. Also, the outcome in experiment [5], in experiment [6], in experiment [7] and in experiment [8] was inactive.

For the compound `COc1ccc(NC(=O)Nc2cccc(-c3cccc(-c4nc5ccccc5[nH]4)c3)c2)cc1`, the growth inhibition was 41% in experiment [1] and 101% (active) in experiment [4]. Further, the inhibition in experiment [2] is 41%; in experiment [3], 3%. In addition, the outcome in experiment [5], in experiment [6], in experiment [7] and in experiment [8] was inactive.

For the compound `O=C1C2C(C(=O)N1c1ccccc1)[C@H]1S[C@@H]2c2c1ccc1ccccc21` (some centres undefined), the results for the growth inhibition in experiment [1] and in experiment [4] were 7% and 96% (active), respectively. The inhibition is -5% in experiment [2] and -1% in experiment [3]. In addition, the result in experiment [5], in experiment [6], in experiment [7] and in experiment [8] was inactive.

Consider `CC(=O)Nc1nc(C(=O)Nc2ccc(-c3cccc(-c4nc5ccc(F)cc5[nH]4)c3)cc2)cs1`, for which the growth inhibition in experiment [1] was 29%; in experiment [4] it was 94% (active). Also, the inhibition in experiment [2] was 86% (active); in experiment [3] it was -7%. Moreover, the outcome in experiment [5], in experiment [6], in experiment [7] and in experiment [8] was inactive.

For `COc1ccc2ncc(F)c([C@H](O)CN3CCC(NCc4ccc5c(c4)NC(=O)CO5)CC3)c2c1`, the growth inhibition was 101% (active) in experiment [1] and 102% (active) in experiment [4]. Further, the inhibition is 16% in experiment [2] and -1% in experiment [3]. In addition, the outcome in experiment [5], in experiment [6], in experiment [7] and in experiment [8] was inactive.

Turning to `CC(C)(C)N1CCC(N(Cc2ccc(-c3ccc(C(F)(F)F)cc3)cc2)C(=O)Cn2c(CCc3cccc(F)c3F)cc(=O)c3ccccc32)CC1`, the figures for the growth inhibition in experiment [1] and in experiment [4] were 97% (active) and 100% (active), respectively. Moreover, the inhibition in experiment [2] was 100% (active); in experiment [3], 4%. Moreover, the result in experiment [5], in experiment [6], in experiment [7] and in experiment [8] was inactive.
